What was measured:
Settings in all cases: concentration: 1 μM, replicates: in singlicate; n = 1
DAPK1 = tested on: DAPK1
DAPK2 = tested on: DAPK2
DAPK3 = tested on: DAPK3
DCAMKL1 = tested on: T1, DCAMKL1
T1 construct: gene DCLK1

DCAMKL2 = tested on: T2, DCAMKL2
T2 construct: gene DCLK2

DCAMKL3 = tested on: T3, DCAMKL3
T3 construct: gene DCLK3

DDR1 = tested on: DDR1
DDR2 = tested on: DDR2
DLK = tested on: T4, DLK
T4 construct: gene MAP3K12

DMPK2 = tested on: T5, DMPK2
T5 construct: gene CDC42BPG

DMPK = tested on: DMPK
DRAK1 = tested on: T6, DRAK1
T6 construct: gene STK17A

DRAK2 = tested on: T7, DRAK2
T7 construct: gene STK17B

DYRK1A = tested on: DYRK1A
DYRK1B = tested on: DYRK1B
DYRK2 = tested on: DYRK2
EGFR = tested on: EGFR
EIF2AK1 = tested on: EIF2AK1
EPHA1 = tested on: EPHA1
EPHA2 = tested on: EPHA2
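Also: KINOMEscan kinase panel screen.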

Structure (SMILES)	%Inh (DAPK1)	%Inh (DAPK2)	%Inh (DAPK3)	%Inh (DCAMKL1)	%Inh (DCAMKL2)	%Inh (DCAMKL3)	%Inh (DDR1)	%Inh (DDR2)	%Inh (DLK)	%Inh (DMPK2)	%Inh (DMPK)	%Inh (DRAK1)	%Inh (DRAK2)	%Inh (DYRK1A)	%Inh (DYRK1B)	%Inh (DYRK2)	%Inh (EGFR)	%Inh (EIF2AK1)	%Inh (EPHA1)	%Inh (EPHA2)
Fc1ccc(-c2nn3c(OCC(F)(F)F)cccc3c2-c2ccncc2)cc1 [GW514784]	0%	0%	0%	0%	0%	36%	80%	81%	40%	95.3%	0%	18%	0%	3%	0%	10%	20%	0%	8%	7%
Cc1nnc(-c2ccc(C)c(-c3ccc(C(=O)Nc4ccc(NS(C)(=O)=O)cc4)cc3)c2)o1 [GW702865]	8%	3%	18%	8%	0%	0%	0%	46%	0%	0%	0%	0%	0%	0%	1%	0%	13%	0%	0%	16%
COCCNC(=O)c1ccc(-c2cc(C(=O)NC3CC3)cc(F)c2C)cc1 [GW868318]	10%	0%	28%	12%	19%	13%	21%	21%	6%	0%	20%	13%	0%	9%	21%	28%	21%	22%	29%	7%
Cc1nnc(-c2ccc3occ(-c4ccc(C(C)O)cc4)c3c2)o1 (stereo not drawn)	7%	0%	0%	13%	12%	11%	12%	12%	0%	3%	7%	19%	36%	18%	11%	0%	28%	0%	0%	0%
CCn1cnc2c(N)ncnc21 [GW345098]	14%	5%	18%	7%	7%	25%	18%	0%	0%	9%	0%	6%	9%	0%	28%	12%	15%	0%	6%	14%
CC(C)(C)n1cnc2c(N)ncnc21 [SKF-97359]	78%	19%	0%	0%	0%	11%	0%	0%	31%	0%	9%	0%	6%	0%	61%	0%	39%	0%	0%	0%
CCc1nc(-c2cccc(C)c2)c(-c2ccnc(NCc3ccccc3)c2)s1	2%	10%	0%	10%	8%	0%	14%	18%	0%	5%	0%	2%	16%	0%	23%	2%	0%	0%	0%	1%
O=c1cc(N2CCOCC2)nc2n(Cc3cccc(C(F)(F)F)c3)ccn12 [GSK2297543]	0%	9%	10%	21%	10%	0%	0%	2%	0%	0%	9%	0%	0%	6%	0%	5%	25%	0%	0%	13%
O=c1cc(N2CCOCC2)nc2n(Cc3cccc4ccccc34)ccn12 [GSK2333389]	0%	0%	0%	0%	0%	2%	14%	0%	0%	0%	0%	0%	0%	20%	7%	21%	0%	0%	8%	0%

From article PMC5540273 (PLoS ONE, 2017)
